# Experiments:
# Experiment in all cases: DAPPL (digital affinity profiling via proximity ligation, sequencing); 10 mM Tris-HCl pH 7.5, 50 mM NaCl, 1 mM DTT, 4% glycerol, room temperature, 30 min; GST-TFs on glutathione beads, 16-mer random dsDNA library, 0.1% formaldehyde crosslink after washing; high values mean tight binding
# Details in all cases: protein: recombinant; tags: N-terminal GST; dsDNA, one strand shown
# GABPA = target: T1, GABPA (Homo sapiens, UniProt Q06546 1-454)
# T1 sequence: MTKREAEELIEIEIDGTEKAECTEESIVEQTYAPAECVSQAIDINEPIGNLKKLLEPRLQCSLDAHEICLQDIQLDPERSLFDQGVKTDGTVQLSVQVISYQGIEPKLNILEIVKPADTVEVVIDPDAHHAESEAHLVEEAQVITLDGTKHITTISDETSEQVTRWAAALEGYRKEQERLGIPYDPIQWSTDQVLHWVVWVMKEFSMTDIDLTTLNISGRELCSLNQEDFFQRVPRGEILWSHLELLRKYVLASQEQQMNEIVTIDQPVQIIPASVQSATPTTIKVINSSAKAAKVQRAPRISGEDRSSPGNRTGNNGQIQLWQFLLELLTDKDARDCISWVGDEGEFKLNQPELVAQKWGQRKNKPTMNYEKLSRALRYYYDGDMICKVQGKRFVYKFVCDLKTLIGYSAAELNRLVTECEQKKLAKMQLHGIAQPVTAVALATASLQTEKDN
# Procedure, shortened: (§1)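 Beads coated with glutathione captured GST-fused human transcription factors that had been expressed in yeast, and the factors were then given DNA barcodes and pooled with a tag-only sample. The pools were incubated with 200 nmole of a random double-stranded 16-mer DNA library in Tris/NaCl/DTT/glycerol buffer for 30 min at room temperature, washed, crosslinked with 0.1% formaldehyde and proximity-ligated with BsaI/T4 ligase at 37 °C for 1 h. PCR amplification and Illumina NextSeq500 sequencing came last. Binding signal is each hexamer's read frequency for a factor divided by its frequency for the tag-only sample.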
# ERG = target: T2, ERG (Homo sapiens, UniProt P11308 1-479)
# T2 sequence: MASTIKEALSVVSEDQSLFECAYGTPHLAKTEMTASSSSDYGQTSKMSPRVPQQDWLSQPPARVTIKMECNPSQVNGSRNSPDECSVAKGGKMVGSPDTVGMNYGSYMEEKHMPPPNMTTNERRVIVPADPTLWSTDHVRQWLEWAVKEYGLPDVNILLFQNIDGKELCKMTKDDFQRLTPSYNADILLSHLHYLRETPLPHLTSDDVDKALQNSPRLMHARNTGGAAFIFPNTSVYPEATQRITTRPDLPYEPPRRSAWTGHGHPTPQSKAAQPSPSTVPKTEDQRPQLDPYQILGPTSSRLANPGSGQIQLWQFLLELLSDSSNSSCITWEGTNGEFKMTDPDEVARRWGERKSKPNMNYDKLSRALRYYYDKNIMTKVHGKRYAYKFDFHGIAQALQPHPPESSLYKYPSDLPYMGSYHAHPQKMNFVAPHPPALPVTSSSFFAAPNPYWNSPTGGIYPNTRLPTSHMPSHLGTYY
# Procedure, shortened: as §1
# ELF1 = ELF1 (Homo sapiens, UniProt P32519 1-619)
# ELF1, sequence (P32519 whole entry): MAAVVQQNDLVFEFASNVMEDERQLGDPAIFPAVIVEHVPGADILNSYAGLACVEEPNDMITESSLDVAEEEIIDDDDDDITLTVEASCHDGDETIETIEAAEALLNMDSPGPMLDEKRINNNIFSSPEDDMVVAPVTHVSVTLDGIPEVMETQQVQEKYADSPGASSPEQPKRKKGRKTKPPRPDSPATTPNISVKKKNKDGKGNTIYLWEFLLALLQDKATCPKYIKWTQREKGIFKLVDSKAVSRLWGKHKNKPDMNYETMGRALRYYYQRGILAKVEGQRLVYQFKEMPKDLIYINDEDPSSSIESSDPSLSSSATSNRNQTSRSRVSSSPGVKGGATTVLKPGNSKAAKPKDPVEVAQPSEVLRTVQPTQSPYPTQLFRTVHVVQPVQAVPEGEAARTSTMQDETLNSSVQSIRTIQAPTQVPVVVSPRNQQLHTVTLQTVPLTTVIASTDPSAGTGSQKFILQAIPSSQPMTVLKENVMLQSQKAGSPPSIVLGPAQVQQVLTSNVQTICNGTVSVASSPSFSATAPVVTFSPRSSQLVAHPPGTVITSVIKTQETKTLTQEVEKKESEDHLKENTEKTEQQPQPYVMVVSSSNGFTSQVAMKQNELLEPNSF
# Procedure, shortened: as §1
# EHF = target: T3, EHF (Homo sapiens, UniProt Q9NZC4 1-300)
# T3 sequence: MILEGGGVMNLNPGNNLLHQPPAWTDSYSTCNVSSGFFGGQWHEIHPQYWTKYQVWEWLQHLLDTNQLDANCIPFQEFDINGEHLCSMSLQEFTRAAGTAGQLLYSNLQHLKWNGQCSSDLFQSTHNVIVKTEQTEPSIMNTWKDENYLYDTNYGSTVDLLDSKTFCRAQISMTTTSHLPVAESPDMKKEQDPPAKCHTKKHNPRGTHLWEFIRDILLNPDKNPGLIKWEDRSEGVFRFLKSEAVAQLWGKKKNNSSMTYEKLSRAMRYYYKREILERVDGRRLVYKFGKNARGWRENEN
# Procedure, shortened: as §1
# SPIB = SPIB (Homo sapiens, UniProt Q01892 1-262)
# SPIB, sequence (Q01892 whole entry): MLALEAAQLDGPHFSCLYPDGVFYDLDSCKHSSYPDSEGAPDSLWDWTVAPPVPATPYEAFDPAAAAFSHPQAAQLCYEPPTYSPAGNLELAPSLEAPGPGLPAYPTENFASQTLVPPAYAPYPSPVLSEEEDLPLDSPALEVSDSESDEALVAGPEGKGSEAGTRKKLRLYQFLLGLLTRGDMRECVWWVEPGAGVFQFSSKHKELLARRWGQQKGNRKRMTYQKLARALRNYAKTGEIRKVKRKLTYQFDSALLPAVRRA
# Procedure, shortened: as §1
# ELK3 = target: T4, ELK3 (Homo sapiens, UniProt P41970 1-407)
# T4 sequence: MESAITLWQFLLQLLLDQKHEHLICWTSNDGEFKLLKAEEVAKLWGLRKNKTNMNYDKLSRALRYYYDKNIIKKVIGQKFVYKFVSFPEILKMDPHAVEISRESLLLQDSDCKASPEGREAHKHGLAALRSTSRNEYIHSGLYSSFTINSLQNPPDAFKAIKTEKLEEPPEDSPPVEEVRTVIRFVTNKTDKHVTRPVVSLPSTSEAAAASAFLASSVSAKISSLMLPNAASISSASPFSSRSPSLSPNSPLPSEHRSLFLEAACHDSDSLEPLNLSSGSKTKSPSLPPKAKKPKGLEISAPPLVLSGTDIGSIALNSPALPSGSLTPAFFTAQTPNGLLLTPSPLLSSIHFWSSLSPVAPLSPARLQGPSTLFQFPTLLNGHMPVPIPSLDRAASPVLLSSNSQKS
# Procedure, shortened: as §1
# SPIC = target: T5, SPIC (Homo sapiens, UniProt Q8N5J4 1-248)
# T5 sequence: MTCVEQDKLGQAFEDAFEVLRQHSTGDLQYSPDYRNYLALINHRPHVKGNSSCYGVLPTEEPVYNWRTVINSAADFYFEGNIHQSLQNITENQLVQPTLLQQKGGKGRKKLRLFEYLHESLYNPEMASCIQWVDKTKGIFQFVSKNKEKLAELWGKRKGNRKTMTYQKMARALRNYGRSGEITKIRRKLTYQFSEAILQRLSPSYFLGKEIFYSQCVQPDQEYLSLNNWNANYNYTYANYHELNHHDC
# Procedure, shortened: as §1
# ELF4 = ELF4 (Homo sapiens, UniProt Q99607 1-663)
# ELF4, sequence (Q99607 whole entry): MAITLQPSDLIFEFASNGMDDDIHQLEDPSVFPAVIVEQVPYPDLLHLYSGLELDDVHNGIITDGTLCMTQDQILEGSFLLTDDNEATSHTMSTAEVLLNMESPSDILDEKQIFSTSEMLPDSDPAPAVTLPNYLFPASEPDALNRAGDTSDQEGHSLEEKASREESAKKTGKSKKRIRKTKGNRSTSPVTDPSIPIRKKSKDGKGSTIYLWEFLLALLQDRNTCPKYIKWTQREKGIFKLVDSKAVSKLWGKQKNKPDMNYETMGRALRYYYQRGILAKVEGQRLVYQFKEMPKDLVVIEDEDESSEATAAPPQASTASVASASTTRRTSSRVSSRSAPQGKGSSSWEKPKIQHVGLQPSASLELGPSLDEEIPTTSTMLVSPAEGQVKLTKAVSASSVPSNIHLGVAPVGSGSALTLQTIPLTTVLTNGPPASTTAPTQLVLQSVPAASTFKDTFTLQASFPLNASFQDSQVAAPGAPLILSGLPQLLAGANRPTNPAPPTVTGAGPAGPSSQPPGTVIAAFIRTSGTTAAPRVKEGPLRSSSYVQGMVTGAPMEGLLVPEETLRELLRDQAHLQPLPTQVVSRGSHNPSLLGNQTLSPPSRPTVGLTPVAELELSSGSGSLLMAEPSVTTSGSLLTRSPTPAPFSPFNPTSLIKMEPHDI
# Procedure, shortened: as §1
# ELK4 = target: T6, ELK4 (Homo sapiens, UniProt P28324-2 1-405)
# T6 sequence: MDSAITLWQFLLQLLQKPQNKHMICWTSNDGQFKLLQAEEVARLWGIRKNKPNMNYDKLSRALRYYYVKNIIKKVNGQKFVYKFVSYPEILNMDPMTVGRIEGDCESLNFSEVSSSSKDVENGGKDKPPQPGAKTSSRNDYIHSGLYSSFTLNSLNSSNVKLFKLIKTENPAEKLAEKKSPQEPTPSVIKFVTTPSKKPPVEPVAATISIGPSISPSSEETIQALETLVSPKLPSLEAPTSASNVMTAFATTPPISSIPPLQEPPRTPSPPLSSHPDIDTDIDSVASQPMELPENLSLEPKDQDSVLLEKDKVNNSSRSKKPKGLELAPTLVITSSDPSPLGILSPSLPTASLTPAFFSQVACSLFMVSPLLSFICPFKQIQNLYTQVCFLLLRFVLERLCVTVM
# Procedure, shortened: as §1
# ELF3 = target: T7, ELF3 (Homo sapiens, UniProt P78545 1-371)
# T7 sequence: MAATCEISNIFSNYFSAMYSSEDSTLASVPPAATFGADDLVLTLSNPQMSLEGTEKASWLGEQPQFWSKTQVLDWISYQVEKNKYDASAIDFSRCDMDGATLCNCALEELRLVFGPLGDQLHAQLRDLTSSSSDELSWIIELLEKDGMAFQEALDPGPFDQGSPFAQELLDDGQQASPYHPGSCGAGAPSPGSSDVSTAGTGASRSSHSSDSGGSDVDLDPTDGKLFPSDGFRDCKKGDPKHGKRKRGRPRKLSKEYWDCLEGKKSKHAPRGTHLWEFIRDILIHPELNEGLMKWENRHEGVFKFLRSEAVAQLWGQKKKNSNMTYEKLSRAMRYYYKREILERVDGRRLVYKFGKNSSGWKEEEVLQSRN
# Procedure, shortened: as §1
# ETV1 = ETV1 (Homo sapiens, UniProt P50549 1-477)
# ETV1, sequence (P50549 whole entry): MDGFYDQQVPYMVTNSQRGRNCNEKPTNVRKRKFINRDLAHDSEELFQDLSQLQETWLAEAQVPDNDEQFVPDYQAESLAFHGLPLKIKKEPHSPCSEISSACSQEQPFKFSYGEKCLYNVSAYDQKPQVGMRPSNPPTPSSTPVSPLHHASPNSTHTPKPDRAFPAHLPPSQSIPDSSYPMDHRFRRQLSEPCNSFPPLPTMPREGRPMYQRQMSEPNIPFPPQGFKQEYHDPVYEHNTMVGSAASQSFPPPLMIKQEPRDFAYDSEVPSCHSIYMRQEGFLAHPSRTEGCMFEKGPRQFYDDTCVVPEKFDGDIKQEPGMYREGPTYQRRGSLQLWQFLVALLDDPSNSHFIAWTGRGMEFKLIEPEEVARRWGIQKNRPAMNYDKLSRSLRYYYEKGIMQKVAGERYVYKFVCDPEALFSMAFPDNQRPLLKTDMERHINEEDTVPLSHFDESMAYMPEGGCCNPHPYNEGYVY
# Procedure, shortened: as §1
# ERF = target: T8, ERF (Homo sapiens, UniProt P50548 1-548)
# T8 sequence: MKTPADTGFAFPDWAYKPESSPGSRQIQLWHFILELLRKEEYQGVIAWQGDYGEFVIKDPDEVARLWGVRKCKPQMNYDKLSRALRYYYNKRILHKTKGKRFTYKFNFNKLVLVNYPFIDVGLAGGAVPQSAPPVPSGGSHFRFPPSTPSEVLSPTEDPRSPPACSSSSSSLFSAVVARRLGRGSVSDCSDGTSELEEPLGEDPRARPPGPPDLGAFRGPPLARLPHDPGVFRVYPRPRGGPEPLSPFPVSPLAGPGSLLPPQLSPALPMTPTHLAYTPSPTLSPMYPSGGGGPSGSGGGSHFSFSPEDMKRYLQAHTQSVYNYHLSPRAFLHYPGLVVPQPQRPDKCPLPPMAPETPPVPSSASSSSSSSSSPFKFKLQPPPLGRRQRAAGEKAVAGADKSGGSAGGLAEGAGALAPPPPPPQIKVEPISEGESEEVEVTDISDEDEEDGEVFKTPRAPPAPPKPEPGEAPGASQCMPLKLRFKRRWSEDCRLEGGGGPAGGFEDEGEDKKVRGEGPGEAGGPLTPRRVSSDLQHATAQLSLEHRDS
# Procedure, shortened: as §1
# ETV3L = target: T9, ETV3L (Homo sapiens, UniProt Q6ZN32 1-361)
# T9 sequence: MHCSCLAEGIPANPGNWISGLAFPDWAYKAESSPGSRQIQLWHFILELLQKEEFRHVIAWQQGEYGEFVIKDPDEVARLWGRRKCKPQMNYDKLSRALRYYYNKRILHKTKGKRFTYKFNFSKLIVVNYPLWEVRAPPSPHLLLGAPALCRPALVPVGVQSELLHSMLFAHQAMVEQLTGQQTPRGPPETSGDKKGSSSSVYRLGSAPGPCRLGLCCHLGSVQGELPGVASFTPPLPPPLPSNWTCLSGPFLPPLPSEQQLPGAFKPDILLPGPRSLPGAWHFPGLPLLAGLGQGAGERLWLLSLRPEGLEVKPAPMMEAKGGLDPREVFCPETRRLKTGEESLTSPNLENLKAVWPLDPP
# Procedure, shortened: as §1
# ETS2 = target: T10, ETS2 (Homo sapiens, UniProt P15036 1-469)
# T10 sequence: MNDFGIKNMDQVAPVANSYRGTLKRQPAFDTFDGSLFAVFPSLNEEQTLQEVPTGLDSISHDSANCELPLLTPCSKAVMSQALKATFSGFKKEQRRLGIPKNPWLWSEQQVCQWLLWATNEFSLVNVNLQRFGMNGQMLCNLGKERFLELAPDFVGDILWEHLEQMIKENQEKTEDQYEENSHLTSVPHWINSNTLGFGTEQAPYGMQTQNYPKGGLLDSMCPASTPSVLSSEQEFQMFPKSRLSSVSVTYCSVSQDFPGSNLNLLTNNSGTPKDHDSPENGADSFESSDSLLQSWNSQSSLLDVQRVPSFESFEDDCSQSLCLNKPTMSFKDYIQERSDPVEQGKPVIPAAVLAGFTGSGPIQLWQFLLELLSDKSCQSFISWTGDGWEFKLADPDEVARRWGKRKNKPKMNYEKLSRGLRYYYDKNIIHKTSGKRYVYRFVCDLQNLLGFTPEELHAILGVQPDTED
# Procedure, shortened: as §1
# SPDEF = target: T11, SPDEF (Homo sapiens, UniProt O95238 1-335)
# T11 sequence: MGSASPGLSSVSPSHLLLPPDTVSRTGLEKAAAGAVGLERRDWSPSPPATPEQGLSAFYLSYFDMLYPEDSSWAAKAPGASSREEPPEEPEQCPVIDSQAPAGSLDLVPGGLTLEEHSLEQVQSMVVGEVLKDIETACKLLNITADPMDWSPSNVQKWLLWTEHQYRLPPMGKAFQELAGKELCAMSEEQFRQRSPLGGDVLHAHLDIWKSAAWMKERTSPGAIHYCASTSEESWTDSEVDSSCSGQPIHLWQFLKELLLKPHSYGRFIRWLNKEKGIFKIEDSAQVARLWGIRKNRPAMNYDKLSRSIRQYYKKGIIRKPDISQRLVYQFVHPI
# Procedure, shortened: as §1
# ETV7 = target: T12, ETV7 (Homo sapiens, UniProt Q9Y603 1-341)
# T12 sequence: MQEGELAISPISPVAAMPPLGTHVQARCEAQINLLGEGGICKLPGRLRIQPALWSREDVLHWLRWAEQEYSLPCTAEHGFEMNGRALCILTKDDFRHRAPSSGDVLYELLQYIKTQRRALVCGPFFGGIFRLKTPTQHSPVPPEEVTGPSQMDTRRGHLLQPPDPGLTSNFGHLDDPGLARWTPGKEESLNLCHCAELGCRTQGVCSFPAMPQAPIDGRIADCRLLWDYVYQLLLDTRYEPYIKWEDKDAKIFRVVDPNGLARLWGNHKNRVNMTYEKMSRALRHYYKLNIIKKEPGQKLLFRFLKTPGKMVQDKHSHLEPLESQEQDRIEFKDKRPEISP
# Procedure, shortened: as §1
# ETV3 = target: T13, ETV3 (Homo sapiens, UniProt P41162-2 1-143)
# T13 sequence: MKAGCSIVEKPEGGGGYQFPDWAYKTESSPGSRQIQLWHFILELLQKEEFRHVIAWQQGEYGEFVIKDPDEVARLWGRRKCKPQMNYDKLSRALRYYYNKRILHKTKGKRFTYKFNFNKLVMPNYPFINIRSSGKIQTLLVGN
# Procedure, shortened: as §1
# ETV6 = ETV6 (Homo sapiens, UniProt P41212 1-452)
# ETV6, sequence (P41212 whole entry): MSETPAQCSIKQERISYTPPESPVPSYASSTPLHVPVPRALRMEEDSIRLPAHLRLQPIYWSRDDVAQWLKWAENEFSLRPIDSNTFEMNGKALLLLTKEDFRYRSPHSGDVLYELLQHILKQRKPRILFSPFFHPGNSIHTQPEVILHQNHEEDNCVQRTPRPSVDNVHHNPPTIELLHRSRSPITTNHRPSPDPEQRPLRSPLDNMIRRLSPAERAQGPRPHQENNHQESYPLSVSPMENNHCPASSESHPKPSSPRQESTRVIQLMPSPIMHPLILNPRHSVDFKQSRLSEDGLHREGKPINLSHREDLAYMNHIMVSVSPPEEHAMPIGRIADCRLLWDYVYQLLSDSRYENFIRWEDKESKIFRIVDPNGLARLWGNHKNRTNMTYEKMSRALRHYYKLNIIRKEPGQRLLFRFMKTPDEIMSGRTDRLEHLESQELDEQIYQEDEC
# Procedure, shortened: as §1
sequence,measurement,setting,value
TTGCCA,binding signal,GABPA,"1.13 fold enrichment (6-mer frequency, TF over GST control)"
same,binding signal,ERG,"1.08 fold enrichment (6-mer frequency, TF over GST control)"
same,binding signal,ELF1,"1.03 fold enrichment (6-mer frequency, TF over GST control)"
same,binding signal,EHF,"1.12 fold enrichment (6-mer frequency, TF over GST control)"
same,binding signal,SPIB,"1.02 fold enrichment (6-mer frequency, TF over GST control)"
same,binding signal,ELK3,"1.05 fold enrichment (6-mer frequency, TF over GST control)"
same,binding signal,SPIC,"1.16 fold enrichment (6-mer frequency, TF over GST control)"
same,binding signal,ELF4,"1.07 fold enrichment (6-mer frequency, TF over GST control)"
same,binding signal,ELK4,"1.15 fold enrichment (6-mer frequency, TF over GST control)"
same,binding signal,ELF3,"1.17 fold enrichment (6-mer frequency, TF over GST control)"
same,binding signal,ETV1,"1.06 fold enrichment (6-mer frequency, TF over GST control)"
same,binding signal,ERF,"1.23 fold enrichment (6-mer frequency, TF over GST control)"
same,binding signal,ETV3L,"1 fold enrichment (6-mer frequency, TF over GST control)"
same,binding signal,ETS2,"1.05 fold enrichment (6-mer frequency, TF over GST control)"
same,binding signal,SPDEF,"1.14 fold enrichment (6-mer frequency, TF over GST control)"
same,binding signal,ETV7,"1.03 fold enrichment (6-mer frequency, TF over GST control)"
same,binding signal,ETV3,"1.12 fold enrichment (6-mer frequency, TF over GST control)"
same,binding signal,ETV6,"1.06 fold enrichment (6-mer frequency, TF over GST control)"
